Test results taken from PubChem BioAssay AID430 (Sanford-Burnham Center for Chemical Genomics, 2006).
Screen size: about 63,000 compounds; about 1,100 (1.7%) were called active. For the sample, actives were picked, then their nearest neighbours and some compounds at random. Results with a measured potency or affinity are listed apart. A number with no mark means an inactive call. No stated cut-off is given here; in the data, active means cytotoxicity above about 50%; inactive means the rest.

Assay: cytotoxicity in HPDE-C7 cells, cell-based, fluorescence, HTS (AID 430);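 further: cells exposed to compound for 48 hours before viability readout; 0% = vehicle and 100% = reference cytotoxic drug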
Conditions: HPDE-C7 pancreatic duct cells viability, at 10 µM, hits give high values

SMILES	cytotoxicity
CCOc1ccc2[nH]c(=O)c(CN(Cc3ccco3)C(=O)c3ccc(Br)cc3)cc2c1	22.7%
COc1ccc(CC(=O)Nc2ccc(-c3noc(-c4cc(OC)c(OC)c(OC)c4)n3)cc2)cc1	-2.7%
CCCCNC(=O)c1cc2c(=O)n3cccc(C)c3nc2n1C	-12.6%
CC(C)OC(=O)c1cn(-c2ccccc2)nc1-c1ccco1	4.8%
CCc1nnc(NC(=O)CSc2nc3c(cc2C#N)CCCC3)s1	-1.1%
O=S1(=O)Nc2c(ccc3cccnc23)-c2ccccc21	90.9% (active)
O=C(c1ccc(S(=O)(=O)N2CCOCC2)cc1)N1CCc2ccccc2C1	-7.6%
O=C(CN1C(=O)C2C3C=CC(C3)C2C1=O)NCCN1CCCc2ccccc21 (centres undefined)	-7.4%
COc1cc(CO)cc(-c2cc(CO)cc(OC)c2OC)c1OC	4%
COc1ccc(N2CCN(C(=O)c3cn(C)c(=O)c4c3c3ccccc3n4C)CC2)cc1	10.1%
CC1CCCN(c2ncnc3c2cnn3-c2ccccc2)C1 (centres undefined)	-9.4%
CS(=O)(=O)Nc1ccc(C(=O)NCCSCc2ccco2)cc1	-13.9%
CCc1nc(Nc2ccncc2)c2oc3ccccc3c2n1	67.4% (active)
O=C(CN(Cc1ccco1)C(=O)CNS(=O)(=O)c1ccc(Cl)cc1)NCc1ccc(F)cc1	70% (active)
CC1(C)CC(=O)C(C=NC2CCCCC2)=C(O)C1	-6.9%
CCOC(=O)C(C)Oc1cccc2c(=O)n(CC(=O)NCc3ccco3)ccc12 (centres undefined)	65.7% (active)
OCCNc1ncnc2c1c(-c1ccccc1)c(-c1ccccc1)n2Cc1ccco1	37.5%
O=C(O)c1[nH]c2ccc(Cl)cc2c1CC(=O)N1CCN(C(=O)c2ccco2)CC1	-1%
CCOc1ccc(S(=O)(=O)Nc2cccc(Cl)c2)cc1	57.6% (active)
CCOc1ccccc1C1C2C(=O)N(c3ccccc3)C(=O)C2ON1c1ccccc1 (centres undefined)	-2.8%
CCOC(=O)c1c(NC(=O)CSc2n[nH]c(N)n2)sc(CC)c1C	-3.3%
O=C(c1cnn2c1NC(c1ccco1)CC2C(F)(F)F)N1CCN(c2cccc(Cl)c2)CC1 (centres undefined)	50.2% (active)
CC(=O)Nc1ccc(S(=O)(=O)N2CCSC2c2ccccc2Cl)cc1 (centres undefined)	3.4%
O=C(c1ccc(Cn2cc(Cl)cn2)cc1)N1CCN(c2ccccc2)CC1	12.3%

SMILES	cytotoxicity
CCOC(=O)c1csc(NC(=O)CSc2nnnn2-c2ccc(OCC)cc2)n1	-21.4%
O=C(O)c1ccc(COc2ccc(CO)cc2Cl)cc1	-12.9%
CSc1nc(N2CCN(CCO)CC2)c2sc3nc(-c4ccco4)c4c(c3c2n1)CCC4	-8.6%
CCOc1ccc(N=C(NC#N)SC)cc1	-2.8%
COc1ccc(-c2cc(C(F)(F)F)nc(N3CCCCC3)n2)cc1OC	-20.9%
CCOC(=O)c1[nH]c(C)c(C(=O)Nc2ccc(F)cc2)c1C	-4.5%
Fc1cccc(Cl)c1CSc1nnnn1-c1ccc2c(c1)OCO2	53.7% (active)
CCCCCC(=O)O[C@]1(C(C)=O)CC[C@H]2[C@@H]3CCC4=CC(=O)CC[C@]4(C)[C@H]3CC[C@@]21C	116% (active)
CCCOC(=O)c1ccc(NC(=O)c2cnccn2)cc1	-2%
COc1cc(CCC(=O)OCC(=O)Nc2ncc(Cl)cc2Cl)cc(OC)c1OC	-7.2%
CCOC(=O)c1c(C)oc2ccc(NS(=O)(=O)c3ccc4c5c(cccc35)C(=O)N4)cc12	64.4% (active)
COc1cccc(C(=O)c2sc(NC(C)C)nc2N)c1	70.8% (active)
CCCSc1nnc(NC(=O)Nc2ccccc2)s1	6.3%
COc1ccc(-c2oc(/N=C/N3CCOCC3)c(C#N)c2-c2ccc(OC)cc2)cc1	-7.7%
Cc1nc(Nc2ccccc2)[nH]c(=O)c1CCC(C)C	-16.8%
CC(=O)c1sc(NC(=O)C2(F)C(F)(F)C(F)(F)C(F)(F)C(F)(F)C2(F)F)nc1C	52.4% (active)
Cc1cccn2c(=O)c3cc(C(=O)N4CCN(C(=O)c5ccco5)CC4)n(C)c3nc12	3.5%
C=CCNc1nc(-c2sc(NC(C)=O)nc2C)cs1	11.6%
O=C(CCCn1c(=S)[nH]c2ccccc2c1=O)N1CCOCC1	-24.3%
O=S(=O)(Nc1nc2ccccc2nc1NCCO)c1cccc(Cl)c1	12.5%
COC(=O)c1ccc(C)c(NS(=O)(=O)c2ccc(NC(C)=O)cc2)c1	20.6%
CN(C)C(=O)c1nc(C#N)c(N(C)C)o1	8.3%
O=C(c1ccco1)N1CCN(C(=O)c2ccccc2OC(=O)C23CC4CC(CC(C4)C2)C3)CC1	-9.7%
CC(C)CCNC(=O)c1cccc(Cl)c1	1.2%

SMILES	cytotoxicity
CCCCn1c(NC(=O)c2ccccc2Cl)c(C#N)c2nc3ccccc3nc21	61.7% (active)
Cn1c(=O)c(=O)n(C)c2cc(S(=O)(=O)N3CCN(c4cccc(C(F)(F)F)c4)CC3)ccc21	71.5% (active)
CCOCCCNC(=O)C(NC(=O)c1ccc(=O)[nH]c1)c1ccccc1 (centres undefined)	2.7%
COc1ccc(CCNC(=O)CN2CCN(c3cccc(Cl)c3)CC2)cc1OC	1.7%
CCNc1nc(N2CCCCC2)nc(-n2nnc(C(=O)OCC)c2C)n1	-22.1%
N#Cc1cc2sc3nnc(-c4ccncc4)n3c2cc1C#N	-14.9%
CCOc1ccc(-c2nnc3ccc(SCC(=O)N4CCN(c5ccccc5)CC4)nn23)cc1	56.6% (active)
CC1CCCN(S(=O)(=O)c2cc(Cl)ccc2Cl)C1 (centres undefined)	-32.2%
COCc1cc(=O)[nH]c(Nc2nc3ccc(C)cc3o2)n1	51.7% (active)
COC(=O)c1ccc2c(=O)n(CCCN3CCOCC3)c(=S)[nH]c2c1	2.7%
Cc1cc(C)n(CC(=O)n2c3c(c4ccccc42)CCCC3)n1	-18.6%
O=C(CSc1nc2sc3c(c2c(=O)n1-c1ccccc1)CCCC3)NCc1ccco1	85.6% (active)
CCOC(=O)c1[nH]c(C)c(C(=O)Nc2ccccc2F)c1C	43.6%
Cc1cc(NC(=O)COc2cccc3cccnc23)no1	7.3%
C(=C\c1ccccc1)/CSc1nnc(-c2ccccn2)n1Cc1ccco1	33.9%
CCOC(=O)N1CCC(NC(=O)Cn2cc3c(n2)CCC(C)C3)CC1 (centres undefined)	6.2%
Cc1ccc(SCc2cn3c(C)csc3n2)cc1	-10.2%
COc1cc(-c2nc3cnccn3c2Nc2ccccc2)ccc1O	22.1%
COC(=O)c1nc2n(n1)C(c1ccc(OC)c(OC)c1OC)C1=C(CCCC1=O)N2 (centres undefined)	2.9%
CC1(C)Oc2ccc3ccc(=O)oc3c2-c2cnoc21	-3.6%
Cc1c(C(=O)NCc2cccnc2)oc2ccc(S(=O)(=O)N3CC(C)CC(C)C3)cc12 (centres undefined)	43%
Cn1c(Cn2c(=O)sc3ccccc32)nnc1SCC(=O)Nc1ccc(F)cc1	-7.1%
O=C(NCc1ccco1)C(c1ccncc1)N(CCC1=CCCCC1)C(=O)Cn1nnc2ccccc21 (centres undefined)	1.6%
C1CCC(c2nn3c(-c4n[nH]c5c4CCC5)nnc3s2)CC1	2.9%

SMILES	cytotoxicity
Cc1cccc(OCc2nnc(SCC(=O)Nc3cc(C)on3)n2C)c1	-0.4%
CC(=O)Nc1ccc(S(=O)(=O)N(CC(=O)O)Cc2ccccc2)cc1	-8.5%
CCCOCCOC(=O)C1=C(C)NC(=O)NC1c1cc(Cl)c(O)c(OC)c1 (centres undefined)	-9.1%
C=CCOC(=O)C1=C(C)NC(SCC(=O)Nc2ccc(C)c(Cl)c2)=C(C#N)C1c1ccco1 (centres undefined)	0.2%
C/C=C/COc1nc2c(c(=O)n(C)c(=O)n2C)n1C	-4%
O=C(C1CCN(c2nnc(-n3cccc3)s2)CC1)N1CCN(Cc2ccc3c(c2)OCO3)CC1	-3.5%
C=CCNc1nc(NCc2ccccc2)c(C#N)c2c1CN(C)CC2	14.5%
CS(=O)(=O)c1ccc2nc(NC(=O)c3cccs3)sc2c1	-8.3%
COc1ccc(CNC(=O)CSc2nnc(C)s2)cc1	-6.3%
CCc1nc2ccccc2c(C(=O)OCC(=O)NCCCN2CCCC2=O)c1C	-4.2%
N#CC(C#N)=c1ccc2c(c1)N1C3=C(CCCC3)CC3CCCCC31N=2 (centres undefined)	72% (active)
COCCNC(=O)c1cnn2c(C(F)(F)F)cc(-c3ccc4c(c3)OCO4)nc12	4.1%
COCc1nnc(NC(=O)c2ccc(S(=O)(=O)N3CCCCCC3)cc2)o1	3.2%
O=C(Nc1cccc(-c2nnc(-c3ccccc3)o2)c1)c1ccco1	-6.9%
CCOC(=O)c1ccc(Oc2cc(C)nc(SC)n2)cc1	50.9% (active)
CCN(Cc1ccccc1)S(=O)(=O)c1ccc(C(=O)Nc2nnc(C3CC3)o2)cc1	4.1%
Cc1ccccc1-n1c(SCc2cc(=O)n3ccccc3n2)nc2[nH]ncc2c1=O	-8%
COc1ccc(C(c2nnnn2CCc2ccccc2)N2CCN(C3CCCC3)CC2)cc1 (centres undefined)	-6.9%
CCN1CCCC1CN(Cc1cc2cc(C)cc(C)c2[nH]c1=O)C(=O)Nc1ccccc1OC (centres undefined)	15.1%
CCn1c(-c2ccco2)nc2ccccc21	6.2%
O=C(NC1CCCCC1)C1CC(=O)N(c2ccc(Cl)cc2)C1 (centres undefined)	-9.5%
Cc1cc(C)c2nc(N3CCCN(C(=O)c4cnccn4)CC3)c(C#N)cc2c1	-0.7%
